In PubChem BioAssay (EPA / NIEHS):
Where “and” joins values, the source holds several entries; their conditions need not be identical. Equal values may be shown once. Results filed as inconclusive are left out. More than one record can exist for a structure, and the calls need not agree. Calls of active or inactive are those of the source. The calls were made as follows, unless noted: active = hit-call score of the fitted dose curve at least 0.9, where 1 is the maximum; inactive = score below 0.9.

Columns and labels:
[1] = BSK_IMphg_SRB.Mphg: Macrophage Viability Assessment in the BioMAP Diversity Plus: IMphg Assay (AID 2284295); settings: primary human endothelial cells with macrophages
Outline: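 Venular endothelial cells co-cultured with macrophages, read 24 h after dosing. Total protein measured by 0.1% SRB staining after 10% TCA fixation, absorbance at 560 nm. Fitted in positive direction against DMSO baseline.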

[2] = read-out: Thrombomodulin, THBD (gene 7056); test: BSK_LPS_Thrombomodulin: BioMAP Diversity Plus: LPS Assay for Thrombomodulin Biomarker Activity (AID 2284296); settings: primary human HUVEC with PBMC
Outline: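 Human umbilical vein endothelial cells co-cultured with PBMC and stimulated with LPS; cell-surface thrombomodulin measured by ELISA 24 hours after compound. Gain or loss versus DMSO; cytotoxicity checked by SRB staining in parallel cultures.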

CD69, CD69 (gene 969) = test: BSK_LPS_CD69: BioMAP Diversity Plus: LPS Assay for CD69 Biomarker Activity (AID 2284303); settings: primary human HUVEC with PBMC
Outline: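 Human umbilical vein endothelial cells co-cultured with PBMC under LPS stimulation, chemical exposure 24 h; cell-surface CD69 measured by ELISA and fitted in the positive direction versus DMSO.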

[3] = IUF_NPC2c_oligodendrocyte_migration_120hr: Leibniz Research Institute for Environmental Medicine (IUF) 120-hour Neural Progenitor Cell Migration Assay for Oligodendrocyte Migration (NPC2c) (AID 2284297);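 also: O4-positive oligodendrocyte migration distance divided by radial glia migration distance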
Outline: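 Primary hNPC spheres migrating on extracellular matrix, exposed five days to a 7-point dilution series with solvent control. Oligodendrocyte migration was scored by high-content imaging of O4 immunostaining and expressed relative to radial glia distance.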

[4] = IUF_NPC2a_radial_glia_migration_120hr: Leibniz Research Institute for Environmental Medicine (IUF) 120-hour Neural Progenitor Cell Migration Assay for Radial Glia Migration (NPC2a) (AID 2284298)
Outline: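 In this multiplexed test, fetal hNPC spheres migrate radially on poly-D-lysine/laminin in N2 medium (37C, 5% CO2, pH 7.2-7.6) under continuous compound exposure over five days. Migration is scored at 120 h from automated Hoechst nuclear imaging.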

[5] = IUF_NPC2a_radial_glia_migration_72hr: Leibniz Research Institute for Environmental Medicine (IUF) 72-hour Neural Progenitor Cell Migration Assay for Radial Glia Migration (NPC2a) (AID 2284299)
Outline: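 Primary hNPC spheres, fetal brain GW 16-19, on PDL/laminin; DMEM/F12 3:1 + 1% N2. Compound dosed day 0, 7 conc. + SC, half-medium refresh day 3. 72 h brightfield, migration distance core-to-front (um), 4 directions averaged.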

[6] = IUF_NPC2b_neuronal_migration_120hr: Leibniz Research Institute for Environmental Medicine (IUF) 120-hour Neural Progenitor Cell Migration Assay for Neuron Migration (NPC2b) (AID 2284300)
Outline: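 Neurons identified by TUBB3 immunostaining and Hoechst nuclei; migration distance measured automatically on fixed wells at 120 h, normalized to glia migration. Exposure spanned five days of differentiation in N2 medium, seven test concentrations.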

[7] = IUF_NPC3_neuronal_differentiation_120hr: Leibniz Research Institute for Environmental Medicine (IUF) 120-hour Neuronal Differentiation Assay (NPC3) (AID 2284301)
Outline: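 Primary human fetal neural progenitor spheres (GW 16-19, 0.3 mm) plated on poly-D-lysine/laminin in N2 medium, exposed from day 0 for 120 h with half-medium refresh at day 3. TUBB3+ cells as percent of Hoechst nuclei in migration area; DMSO baseline.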

[8] = IUF_NPC4_neurite_length_120hr: Leibniz Research Institute for Environmental Medicine (IUF) 120-hour Neuronal Morphology Assay for Neurite Length (NPC4) (AID 2284302)
Outline: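 Human fetal cortex (GW 16-19) neural progenitor spheres, 0.3 mm, were plated on poly-D-lysine/laminin in N2 differentiation medium and exposed from day 0 for 120 h, half-feeding at day 3. Mean TUBB3+ neurite length (µm) came from skeletonized images, relative to DMSO.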

[9] = IUF_NPC5_oligodendrocyte_differentiation_120hr: Leibniz Research Institute for Environmental Medicine (IUF) 120-hour Oligodendrocyte Differentiation Assay (NPC5) (AID 2284304; active = hit-call score of the fitted dose curve at least 0.9, where 1 is the maximum;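 also: primary human fetal neural progenitor spheres plated to migrate and differentiate; share of O4-positive cells among Hoechst nuclei found by CNN image analysis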)
Outline: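 Human primary NPC neurospheres migrating and differentiating on laminin for 120 h under continuous compound exposure (serial dilution, solvent control). Endpoint: percent O4+ oligodendrocytes among Hoechst nuclei, detected by CNN image analysis, with DMSO as negative control.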

Measured: AC50

OCC(F)(F)OC(F)(F)C(F)(F)OC(F)(F)C(F)(F)OC(F)(F)F
active: [1] 21 µM and 15.3 µM | CD69, CD69 (gene 969) 6.46 µM
inactive: [2] | CD69, CD69 (gene 969)

CO/N=C(/C(=O)OC)c1ccccc1COc1ccccc1C
inactive: [3] | [6] | [8]
active: [4] 22.9 µM | [5] 21 µM | [7] 2.33 µM | [9] 13.9 µM

O=C(O)C(F)(F)OC(F)(F)C(F)(F)OC(F)(F)F
inactive: [1] | [2] | CD69, CD69 (gene 969)
active: [1] 11.3 µM

O=C(O)C=CC(F)(C(F)(F)F)C(F)(F)F
inactive: [1] | [2] | CD69, CD69 (gene 969)

COC(=O)C(F)(F)C(F)(F)OC(F)(C(F)(F)F)C(F)(F)OC(F)=C(F)F (centres undefined)
inactive: [1] | [2] | CD69, CD69 (gene 969)

CCCCOCCOP(=O)(OCCOCCCC)OCCOCCCC
inactive: [3] | [4] | [5] | [6] | [7] | [8]
active: [9] 3.24 µM

O=S(=O)(F)C(F)(F)C(F)(F)C(F)(F)C(F)(F)C(F)(F)C(F)(F)C(F)(F)C(F)(F)F
inactive: [1] | [2] | CD69, CD69 (gene 969)

CCOP(=S)(OCC)SCSCC
inactive: [3] | [4] | [5] | [6] | [7] | [8] | [9]

CCCCC(CC)COP(=O)(Oc1ccccc1)Oc1ccccc1 (centres undefined)
inactive: [3] | [4] | [5] | [6] | [7] | [8] | [9]

O=C(O)C(F)(OC(F)(F)C(F)(F)C(F)(F)F)C(F)(F)F (centres undefined)
active: [1] 30 µM | [8] 0.342 µM
inactive: [1] | [2] | [3] | [4] | [5] | [6] | [7] | CD69, CD69 (gene 969) | [9]

CC(O)C(F)(F)C(F)(F)F (centres undefined)
inactive: [1] | [2] | CD69, CD69 (gene 969)
